Experimental findings from PubChem BioAssay (NCI) are described below.

The structures appear in SMILES notation. The panel holds about 83,000 compounds, 20% with a hit somewhere; the sample as a whole holds those more often.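 Testing used 96-well plates and a 48-hour single-concentration exposure. Example: -40 means 40% of the starting cells died.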 Calls of active or inactive are those of the source.

This assay has as its system HCC-2998 colon. Nature of the assay: NCI-60 one-dose screen, 48 h (100 = growth as untreated, 0 = no growth, -100 = all killed). To be noted: 10 µM unless noted. The method, then: Growth inhibition of the HCC-2998 human tumor cell line is measured as a screen for anti-cancer activity. Cells are grown in 96 well plates and exposed to the test compound for 48 hours. Compounds are tested at a single concentration, which is 10^-5 M for most compounds. The reported endpoint is percent growth (GI% or GIPRCNT), where numbers from 0 - 100% represent growth inhibition, and numbers from -100% - 0 represent cell death. For example, a value of 40 represents 60% growth inhibition. A value of 0 means no net growth occurred over the course of the experiment. A value of -40 indicates 40% of cells at the beginning of the experiment died by the end of the experiment. A value of -100 means all cells are dead at the end of the experiment.
NCI-60 Human Tumor Cell Lines Screen was performed using the standard one-dose NCI protocol, which is described in more detail at https://dtp.cancer.gov/discovery_development/nci-60/default.htm.
Compounds with GIPRCNT values below 10 were considered active. Activity score was based on GIPRCNT using the following formula: […]
Score is 0 for GIPRCNT values of 100 or above, 50 for GIPRCNT values of 0, and 100 for GIPRCNT values of -100.
`Fc1ccc(CNc2c3ccccc3nc3ccccc23)cc1F`: the growth was 2.15% (active).

Consider `CC(C)=C[C@@H]1c2c(c3ccccc3n(C)c2=O)O[C@H]2c3c(c4ccccc4n(C)c3=O)OC(C)(C)[C@@H]12`, for which the growth is 82.7% (inactive).

In the case of `COc1cc(/C=N/n2c(CN3CCOCC3)nc3ccccc3c2=O)cc(OC)c1OC`, the growth is 104% (inactive).

As to `COC(=O)[C@]12CC[C@@H](C)[C@H](C)[C@@H]1C1=CC[C@@H]3[C@@]4(C)C(C=O)=C[C@@](C)(COC(=O)c5ccco5)[C@@H]4C(=O)C[C@@]3(C)[C@]1(C)CC2`, the growth is 38.9% (inactive).

For `COc1ccc(/C=N/C2=C(C#N)C(c3ccc(OC)cc3)c3ccc4ccccc4c3O2)cc1` (stereo not given), the growth was 97.4% (inactive).

In the case of `COc1cc(C(=O)c2cc(C)c3[nH]c4ccc(Cl)cc4c3c2C)cc(OC)c1OC`, the growth is 14.2% (inactive).

Take `COc1cc(C2CC(=O)Nc3c2c(C)nn3-c2nc3ccccc3[nH]2)cc2c1OCC(=O)N2` (stereo not given): the growth was 103% (inactive).

For `Nc1nc(N)c2c(n1)NC(c1ccccc1)C1CCc3ccccc3C1=N2` (stereo not given), the growth was 65.4% (inactive).

As to `c1c[nH]c(CNC2CCCCC2)c1`, the growth is 109% (inactive).

Consider `N#CC1=C(/N=C/c2ccccc2)Oc2c(ccc3ccccc23)C1c1ccccc1` (stereo not given), for which the growth was -12.2% (active).

Take `CCc1ccccc1NC(=O)/C(C#N)=C/c1ccc(OC)cc1`: the growth was 98.1% (inactive).

Take `C=CC(=O)Nc1cccc(Oc2nccc(Nc3nnc(C4CC4)s3)n2)c1`: the growth is 102% (inactive).

Take `NC[C@H](O)c1ccc(O)c(O)c1`: the growth is 102% (inactive).

Take `COc1cccc(-c2nn(-c3ccccc3)cc2-c2ccnc(NCCNC(=O)Nc3ccc(Cl)c(Cl)c3)c2)c1`: the growth was -37.1% (active).

For the compound `O=C1/C(=C\c2c[nH]c3ccccc23)c2ccccc2N1c1c(Cl)cccc1Cl`, the growth was -91.9% (active).

Regarding `COc1ccc(C(=O)COc2ccc(/C=C3\Oc4ccccc4C3=O)cc2)cc1`, the growth is 115% (inactive).

With `CC(=O)n1c(-c2ccc(Cl)cc2)nc2c(c1=O)C(c1ccc(Cl)cc1)c1sc3c(Cl)cccc3c1O2` (stereo not given), the growth was -45.4% (active).

Consider `COC(=O)[C@]12CC[C@@H](C)[C@H](C)[C@@H]1C1=CC[C@@H]3[C@@]4(C)C(C=O)=C[C@@](C)(COC(C)=O)[C@@H]4C(=O)C[C@@]3(C)[C@]1(C)CC2`, for which the growth was 40% (inactive).

For the compound `COc1c(CCC[P+](c2ccccc2)(c2ccccc2)c2ccccc2)cc2c(c1OC)OCO2`, the growth is 24.1% (inactive).

For `O=S(=O)(NCCCNc1cc(-c2c(-c3cccc(O)c3)nc3sccn23)ccn1)c1cccc(Cl)c1`, the growth was 58.2% (inactive).

Turning to `Cc1ccc(/C=C2\C(=O)N(C)c3ccc(S(=O)(=O)Nc4ccc(C(C)(C)C)cc4)cc32)s1`, the growth was 85% (inactive).

In the case of `Cc1cc(NCc2cc(Nc3ccnc4cc(Cl)ccc34)ccc2F)nc(Cl)n1`, the growth is 63.2% (inactive).

Consider `CC(C)C(=O)Nc1n[nH]c2cc(-c3cccc(NS(=O)(=O)C4CC4)c3)ccc12`, for which the growth was 83.4% (inactive).

`COc1ccc(C2=NN(C(=O)c3cc(OC)c(OC)c(OC)c3)C(c3ccc(Cl)cc3)C2)cc1OC` (stereo not given): the growth is -62.4% (active).

Consider `COc1cccc(-c2nn(-c3ccccc3)cc2-c2ccnc(NCCNC(=O)Nc3ccccc3)c2)c1`, for which the growth was 39.1% (inactive).

For `Cn1c2c(c3ccc(Cl)c(Cl)c31)C(C#N)C1(CCNCC1)NC2=O` (stereo not given), the growth was -17.8% (active).

Regarding `NNC(=O)c1nc(N)n(-c2ccc(S(N)(=O)=O)cc2)n1`, the growth is 101% (inactive).

With `Cc1ccccc1NC(=O)N/C(N)=N/c1nc(C)c(C)s1`, the growth was 22.1% (inactive).

With `COc1ccc(/C=N\NC(=O)c2cc(-c3ccc(Br)cc3)n(-c3ccc(S(N)(=O)=O)cc3)n2)cc1`, the growth is 66% (inactive).

As to `O=c1c2c3c(sc2n2c(-c4cc(-c5ccccc5)nn4-c4ccccc4)nnc2n1Cc1ccccc1)CCCC3`, the growth was 98.8% (inactive).

Take `O=C(CC(SCc1ccccc1)c1ccccc1)c1ccccc1` (stereo not given): the growth was 99.9% (inactive).

As for `O=C(Nc1ccccc1-c1nc2ccccc2c(=O)[nH]1)c1cc2ccccc2[nH]1`, the growth is 104% (inactive).

In the case of `CC(=O)N1C(=S)NC(=O)C1Cn1c(-c2ccccc2)nc2ccccc21` (stereo not given), the growth is 110% (inactive).

Take `O=C(Nc1cccc(Cl)c1)c1cc(N=Nc2ccc([N+](=O)[O-])cc2Cl)ccc1O`: the growth was 45.8% (inactive).

As to `Cc1cc(NCc2cc(Nc3ccnc4cc(Cl)ccc34)ccc2F)nc(N2CCN(c3ccccc3)CC2)n1`, the growth is 28.2% (inactive).

For the compound `CC1(C)CC(=O)C2=C(C1)N(c1ccc(OC(F)(F)F)cc1)C(N)=C(C#N)C2c1ccc(Cl)cc1` (stereo not given), the growth is 94.7% (inactive).

As for `Fc1cnc(NC2CC2)nc1-c1cnc2ccc(N3CCOCC3)cn12`, the growth was 1.18% (active).

For `COc1ccc(-c2nc3ccc4[nH]ncc4c3c3c2CCCC3)cc1B(O)O`, the growth was 69.8% (inactive).

Take `COC(=O)/C=C1\S/C(=N\NS(=O)(=O)c2ccc(C)cc2)N(c2ccccc2)C1=O`: the growth is 121% (inactive).

In the case of `CCOP(=O)(OCC)C1CP(=O)(c2ccccc2)CC(C)=C1Cl` (stereo not given), the growth is 102% (inactive).
